Drawing on the supplement of paper PMC10849652, this text covers log2 fold change for 34 targets.

Of roughly 7,900 targets only a part is listed; those with a hit were picked by preference. About 0.6% of all pairs of compound and target were hits.

UniProt Q8NF50, sequence (Q8NF50 whole entry, looked up): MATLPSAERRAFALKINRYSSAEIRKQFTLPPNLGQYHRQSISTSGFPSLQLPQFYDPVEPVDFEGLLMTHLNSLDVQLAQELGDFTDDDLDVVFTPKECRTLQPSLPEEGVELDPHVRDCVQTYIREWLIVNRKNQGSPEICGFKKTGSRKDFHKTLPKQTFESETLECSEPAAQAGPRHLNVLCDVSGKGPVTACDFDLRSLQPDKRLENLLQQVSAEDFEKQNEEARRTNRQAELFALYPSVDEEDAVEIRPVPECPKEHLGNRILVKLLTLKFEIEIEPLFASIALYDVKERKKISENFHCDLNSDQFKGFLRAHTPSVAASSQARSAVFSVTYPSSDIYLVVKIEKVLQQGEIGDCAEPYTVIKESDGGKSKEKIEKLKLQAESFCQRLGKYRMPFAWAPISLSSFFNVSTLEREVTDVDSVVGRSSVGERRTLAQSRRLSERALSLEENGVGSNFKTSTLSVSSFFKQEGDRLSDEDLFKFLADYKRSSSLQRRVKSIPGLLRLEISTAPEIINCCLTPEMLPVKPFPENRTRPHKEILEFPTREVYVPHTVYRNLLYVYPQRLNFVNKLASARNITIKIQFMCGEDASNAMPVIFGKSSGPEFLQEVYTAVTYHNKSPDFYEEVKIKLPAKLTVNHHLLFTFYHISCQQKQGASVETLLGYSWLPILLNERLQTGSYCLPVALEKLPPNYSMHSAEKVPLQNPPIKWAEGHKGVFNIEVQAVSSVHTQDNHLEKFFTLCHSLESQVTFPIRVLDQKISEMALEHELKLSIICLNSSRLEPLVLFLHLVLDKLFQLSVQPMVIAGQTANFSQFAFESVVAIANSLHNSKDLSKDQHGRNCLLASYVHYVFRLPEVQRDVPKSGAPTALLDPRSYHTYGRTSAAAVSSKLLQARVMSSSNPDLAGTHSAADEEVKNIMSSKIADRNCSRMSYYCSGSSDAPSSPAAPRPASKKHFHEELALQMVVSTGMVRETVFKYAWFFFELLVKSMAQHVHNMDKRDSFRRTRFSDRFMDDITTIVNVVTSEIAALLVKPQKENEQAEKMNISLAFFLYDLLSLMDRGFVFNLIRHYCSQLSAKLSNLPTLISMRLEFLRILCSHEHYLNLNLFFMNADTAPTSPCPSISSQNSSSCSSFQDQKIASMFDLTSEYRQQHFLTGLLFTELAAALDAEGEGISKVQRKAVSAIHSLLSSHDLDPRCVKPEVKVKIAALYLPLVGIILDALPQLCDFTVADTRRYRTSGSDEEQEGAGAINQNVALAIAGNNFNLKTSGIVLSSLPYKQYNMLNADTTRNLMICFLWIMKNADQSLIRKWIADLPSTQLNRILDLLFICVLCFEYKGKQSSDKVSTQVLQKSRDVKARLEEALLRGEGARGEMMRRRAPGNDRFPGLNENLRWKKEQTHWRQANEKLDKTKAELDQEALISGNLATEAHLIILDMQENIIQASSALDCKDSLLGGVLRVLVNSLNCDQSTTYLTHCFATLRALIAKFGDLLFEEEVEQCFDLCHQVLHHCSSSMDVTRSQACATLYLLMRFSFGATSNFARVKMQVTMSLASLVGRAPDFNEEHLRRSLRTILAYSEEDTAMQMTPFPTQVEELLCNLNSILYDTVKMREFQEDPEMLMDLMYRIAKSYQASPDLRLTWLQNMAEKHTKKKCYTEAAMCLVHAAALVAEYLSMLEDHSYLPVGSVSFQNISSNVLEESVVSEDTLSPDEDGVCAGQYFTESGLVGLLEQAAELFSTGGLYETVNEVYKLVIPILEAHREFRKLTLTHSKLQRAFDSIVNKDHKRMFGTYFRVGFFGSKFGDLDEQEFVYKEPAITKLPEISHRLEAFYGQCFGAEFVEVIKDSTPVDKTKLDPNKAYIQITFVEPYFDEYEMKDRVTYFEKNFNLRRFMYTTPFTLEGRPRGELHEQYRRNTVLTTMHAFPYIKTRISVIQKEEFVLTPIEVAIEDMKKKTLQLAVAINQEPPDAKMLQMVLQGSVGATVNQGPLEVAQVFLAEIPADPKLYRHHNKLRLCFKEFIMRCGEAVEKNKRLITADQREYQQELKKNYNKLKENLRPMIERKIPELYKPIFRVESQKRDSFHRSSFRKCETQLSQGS
UniProt Q9NZJ5, sequence (Q9NZJ5 whole entry, looked up): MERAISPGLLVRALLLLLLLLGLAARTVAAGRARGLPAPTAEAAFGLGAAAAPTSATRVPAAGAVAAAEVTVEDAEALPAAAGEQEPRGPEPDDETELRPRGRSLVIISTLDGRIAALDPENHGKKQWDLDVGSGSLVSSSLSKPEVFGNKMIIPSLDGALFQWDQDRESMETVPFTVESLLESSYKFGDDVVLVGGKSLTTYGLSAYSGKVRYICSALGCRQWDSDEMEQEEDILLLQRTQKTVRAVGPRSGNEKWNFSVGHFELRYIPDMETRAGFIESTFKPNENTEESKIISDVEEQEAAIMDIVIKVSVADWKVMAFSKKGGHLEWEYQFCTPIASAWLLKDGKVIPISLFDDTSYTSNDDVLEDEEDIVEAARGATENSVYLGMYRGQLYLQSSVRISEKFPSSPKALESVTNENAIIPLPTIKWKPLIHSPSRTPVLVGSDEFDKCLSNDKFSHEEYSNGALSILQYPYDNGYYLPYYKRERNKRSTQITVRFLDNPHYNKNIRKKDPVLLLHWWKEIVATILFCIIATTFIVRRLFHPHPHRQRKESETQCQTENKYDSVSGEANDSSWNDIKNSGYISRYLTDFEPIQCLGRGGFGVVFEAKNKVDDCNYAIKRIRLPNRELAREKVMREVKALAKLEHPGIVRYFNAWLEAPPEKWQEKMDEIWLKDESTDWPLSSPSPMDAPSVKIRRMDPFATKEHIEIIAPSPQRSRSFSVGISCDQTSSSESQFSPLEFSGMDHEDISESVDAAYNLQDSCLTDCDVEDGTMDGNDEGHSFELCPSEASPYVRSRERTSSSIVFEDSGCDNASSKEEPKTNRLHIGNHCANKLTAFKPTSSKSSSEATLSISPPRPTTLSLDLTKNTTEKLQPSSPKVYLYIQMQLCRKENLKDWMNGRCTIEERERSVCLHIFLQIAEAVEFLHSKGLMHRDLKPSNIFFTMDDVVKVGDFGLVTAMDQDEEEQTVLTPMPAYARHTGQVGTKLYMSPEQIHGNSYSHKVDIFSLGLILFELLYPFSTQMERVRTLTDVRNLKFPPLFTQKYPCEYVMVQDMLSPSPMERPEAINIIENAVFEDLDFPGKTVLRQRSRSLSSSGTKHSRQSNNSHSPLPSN
UniProt Q7Z2Z2, sequence (Q7Z2Z2 whole entry, looked up): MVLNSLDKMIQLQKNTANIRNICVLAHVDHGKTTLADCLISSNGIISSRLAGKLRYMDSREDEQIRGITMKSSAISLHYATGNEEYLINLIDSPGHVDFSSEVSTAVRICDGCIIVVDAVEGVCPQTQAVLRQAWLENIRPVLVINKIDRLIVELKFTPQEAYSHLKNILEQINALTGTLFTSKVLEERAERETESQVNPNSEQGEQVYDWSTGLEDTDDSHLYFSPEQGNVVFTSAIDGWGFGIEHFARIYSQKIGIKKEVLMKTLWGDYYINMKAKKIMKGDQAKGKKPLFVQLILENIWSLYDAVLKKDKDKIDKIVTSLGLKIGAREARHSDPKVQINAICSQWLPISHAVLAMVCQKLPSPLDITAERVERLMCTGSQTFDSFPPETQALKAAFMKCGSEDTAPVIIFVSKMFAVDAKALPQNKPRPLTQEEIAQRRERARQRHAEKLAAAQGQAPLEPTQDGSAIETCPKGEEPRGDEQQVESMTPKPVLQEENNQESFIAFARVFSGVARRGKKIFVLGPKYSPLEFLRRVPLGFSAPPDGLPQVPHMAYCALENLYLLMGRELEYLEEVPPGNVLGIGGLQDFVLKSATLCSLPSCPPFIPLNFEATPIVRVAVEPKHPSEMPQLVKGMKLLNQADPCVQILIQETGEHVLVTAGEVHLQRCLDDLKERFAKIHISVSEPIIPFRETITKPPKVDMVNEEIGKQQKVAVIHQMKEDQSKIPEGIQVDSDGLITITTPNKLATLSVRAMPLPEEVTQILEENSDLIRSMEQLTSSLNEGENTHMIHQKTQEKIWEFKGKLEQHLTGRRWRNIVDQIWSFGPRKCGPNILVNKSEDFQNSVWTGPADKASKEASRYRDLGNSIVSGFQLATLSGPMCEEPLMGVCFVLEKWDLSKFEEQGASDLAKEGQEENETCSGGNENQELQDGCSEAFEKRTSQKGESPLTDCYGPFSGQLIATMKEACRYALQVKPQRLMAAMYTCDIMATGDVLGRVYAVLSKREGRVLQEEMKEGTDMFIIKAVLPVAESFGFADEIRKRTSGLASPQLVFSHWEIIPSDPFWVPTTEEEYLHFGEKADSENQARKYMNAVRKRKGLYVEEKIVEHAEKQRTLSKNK
UniProt Q9H773, sequence (Q9H773 whole entry, looked up): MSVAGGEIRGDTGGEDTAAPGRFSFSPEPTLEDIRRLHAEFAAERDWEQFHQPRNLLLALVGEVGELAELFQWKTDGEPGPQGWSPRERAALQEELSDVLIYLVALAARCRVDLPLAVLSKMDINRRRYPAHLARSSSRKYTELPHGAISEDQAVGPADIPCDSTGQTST
UniProt Q9NRY5, sequence (Q9NRY5 whole entry, looked up): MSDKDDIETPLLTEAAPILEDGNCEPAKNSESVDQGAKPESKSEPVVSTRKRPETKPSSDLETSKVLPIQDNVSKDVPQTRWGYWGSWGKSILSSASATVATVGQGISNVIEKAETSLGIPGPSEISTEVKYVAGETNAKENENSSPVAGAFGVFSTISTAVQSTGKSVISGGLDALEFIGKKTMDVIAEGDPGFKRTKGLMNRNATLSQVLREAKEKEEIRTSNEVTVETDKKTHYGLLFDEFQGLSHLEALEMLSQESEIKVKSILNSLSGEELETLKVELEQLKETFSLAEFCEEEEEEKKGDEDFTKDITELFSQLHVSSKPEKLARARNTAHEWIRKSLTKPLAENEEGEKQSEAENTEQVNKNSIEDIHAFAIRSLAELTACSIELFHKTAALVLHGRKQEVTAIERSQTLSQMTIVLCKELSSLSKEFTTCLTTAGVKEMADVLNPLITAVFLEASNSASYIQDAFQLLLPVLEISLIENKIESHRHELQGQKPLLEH

Compound in the experiment: c1cn2cc(-c3ccc4cn[nH]c4c3)nc(Nc3ccc(N4CCOCC4)cc3)c2n1 [entospletinib]
Briefly: log2 fold change, soluble protein after heating vs DMSO (PISA); higher = thermal stabilisation; K562 cells, 10 uM, 30 min; active = over 0.2 and 3.5 SD of the protein, either way, in both replicates (recomputed). The gist of the method: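 Soluble protein was quantified by TMTpro 16plex LC-MS/MS after channel sums were equalised. It was obtained as the supernatant after 21,000xg for 90 min from pooled aliquots of K562 cells (2×10^6 cells/mL, 10 μM compound, 30 min) heated for 3 min across 48°C-58°C and extracted in PBS with 0.5% NP-40 at 4°C. Thermal stability values are relative to control samples and come from duplicates. They are given as log2 fold changes.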
Consider DHCR7 (UniProt Q9UBM7), for which the log2 fold change is -0.045 (inactive).
DTWD1 (UniProt Q8N5C7): the log2 fold change is 0.039 (inactive).
The value for EDC3 (UniProt Q96F86) was -0.068 (inactive); that for DOLPP1 (UniProt Q86YN1) was 0.055 (inactive).
The figure for DLK1 (UniProt P80370) is 0.076 (inactive); for EIF4G1 isoform 8 (UniProt Q04637) it is 0.024 (inactive).
Regarding DNAH5 (UniProt Q8TE73), the log2 fold change was -0.039 (inactive).
On to DHRS3 (UniProt O75911), for which the log2 fold change is -0.041 (inactive).
Take DMXL1 (UniProt Q9Y485): the log2 fold change was 0.04 (inactive).
The value for DCAF13 (UniProt Q9NV06) was 0.061 (inactive).
As for DPYSL2 (UniProt Q16555), the log2 fold change was -0.015 (inactive).
On to CTNNBL1 (UniProt Q8WYA6), for which the log2 fold change was 0.069 (inactive).
The value for DCAF6 isoform 3 (UniProt Q58WW2) was -0.008 (inactive); that for DYNC1I2 isoform 2 (UniProt Q13409) was 0.082 (inactive).
As for FAM177A1 isoform 2 (UniProt Q8N128), the log2 fold change is 0.05 (inactive).
With DEGS1 (UniProt O15121), the log2 fold change was -0.03 (inactive).
With FADS1, A0A0A0MR51, the log2 fold change was 0.055 (inactive).
With EXOC2 (UniProt Q96KP1), the log2 fold change is -0.005 (inactive).
The value for DHRS13 (UniProt Q6UX07) was -0.111 (inactive); that for DAG1 (UniProt Q14118) was 0.003 (inactive); that for EIF2S3 (UniProt P41091) was -0.051 (inactive).
Take DOCK8 (UniProt Q8NF50): the log2 fold change is -0.044 (inactive).
The value for DCTN1 isoform 4 (UniProt Q14203) was 0.061 (inactive); that for EFCAB14 (UniProt O75071) was 0.001 (inactive); that for FAM114A2 (UniProt Q9NRY5) was -0.022 (inactive).
For the target DDX27 (UniProt Q96GQ7), the log2 fold change is -0.035 (inactive).
Regarding EIF2AK3 (UniProt Q9NZJ5), the log2 fold change is -0.03 (inactive).
The figure for DFFB (UniProt O76075) is -0.024 (inactive).
The value for FAM207A (UniProt Q9NSI2) was 0.013 (inactive); that for EVC2 (UniProt Q86UK5) was -0.104 (inactive).
The value for DUS2 (UniProt Q9NX74) was -0.063 (inactive); that for DCTPP1 (UniProt Q9H773) was -0.008 (inactive).
For EFL1 (UniProt Q7Z2Z2), the log2 fold change is -0.06 (inactive).
The figure for DNAJB1 (UniProt P25685) is -0.085 (inactive).
